Test results as given in ChEMBL document CHEMBL5606460, “ASAP - DENV-2 NS2B-NS3 protease fluorescence single point” (2024).
Out of some 2,000 compounds screened, about 110 (5.5%) showed an effect of 50% or more. Only a selection was taken, and strong results are over-represented in it overall.

Molecular target: Genome polyprotein (dengue virus type 2) (UniProt P29990)

Cc1cc(CO)c2cccc(Cc3cccc(NC(=O)Cc4c(C)c5c(=O)[nH]n(C)c5[nH]c4=O)c3)c2n1
inhibition (Thailand/16681/1984, Concentration 49.95 uM, Number of replicates 2.0, Standard deviation 0.9721935995806666 %): 38.4%
inhibition (Thailand/16681/1984, Concentration 99.9 uM, Number of replicates 2.0, Standard deviation 1.6660426680996274 %): 65.6%

Cc1cc(CO)c2cccc(NC(=O)CC3CNC3)c2n1
inhibition (Thailand/16681/1984, Concentration 49.95 uM, Number of replicates 2.0, Standard deviation 1.3762045228616064 %): 7.76%
inhibition (Thailand/16681/1984, Concentration 99.9 uM, Number of replicates 2.0, Standard deviation 1.6376626661863318 %): 14.8%

Cc1cc(CO)c2cccc(NC(=O)Cc3c(C)c4c(=O)[nH]n(C)c4[nH]c3=O)c2n1
inhibition (Thailand/16681/1984, Concentration 49.95 uM, Number of replicates 2.0, Standard deviation 1.6565788461475972 %): 17.7%
inhibition (Thailand/16681/1984, Concentration 99.9 uM, Number of replicates 2.0, Standard deviation 1.9416844060600267 %): 32.2%

Cc1cc(CO)c2cccc(NC(=O)CC3CCNCC3)c2n1
inhibition (Thailand/16681/1984, Concentration 49.95 uM, Number of replicates 2.0, Standard deviation 2.142909982415651 %): 8.3%
inhibition (Thailand/16681/1984, Concentration 99.9 uM, Number of replicates 2.0, Standard deviation 0.2007188026491294 %): 53.9%

Cc1cc(CO)c2cccc(Cc3cccc(NC(=O)CCC4CCNCC4)c3)c2n1
inhibition (Thailand/16681/1984, Concentration 49.95 uM, Number of replicates 2.0, Standard deviation 1.9905342893580933 %): 36.1%
inhibition (Thailand/16681/1984, Concentration 99.9 uM, Number of replicates 2.0, Standard deviation 0.13016565259146895 %): 90.2%

Cc1cc(CO)c2cccc(Cc3ccccc3NC(=O)CCC3CCNCC3)c2n1
inhibition (Thailand/16681/1984, Concentration 49.95 uM, Number of replicates 2.0, Standard deviation 0.7055143046624119 %): -4.33%
inhibition (Thailand/16681/1984, Concentration 99.9 uM, Number of replicates 2.0, Standard deviation 1.236554143481246 %): 6.21%

Cc1cc(CO)c2cccc(NC(=O)CCC3CCNCC3)c2n1
inhibition (Thailand/16681/1984, Concentration 49.95 uM, Number of replicates 2.0, Standard deviation 0.01891415691253689 %): 99.7%
inhibition (Thailand/16681/1984, Concentration 99.9 uM, Number of replicates 2.0, Standard deviation 0.03175377284289565 %): 99.6%

Cc1cc(CO)c2cccc(NCC3CCNCC3)c2n1
inhibition (Thailand/16681/1984, Concentration 49.95 uM, Number of replicates 2.0, Standard deviation 0.8313641199663653 %): -6.22%
inhibition (Thailand/16681/1984, Concentration 99.9 uM, Number of replicates 2.0, Standard deviation 1.3048073716258033 %): 0.772%

Cc1cc(N)c2cccc(Br)c2n1
inhibition (Thailand/16681/1984, Concentration 49.95 uM, Number of replicates 2.0, Standard deviation 5.849609152234285 %): -8.02%
inhibition (Thailand/16681/1984, Concentration 99.9 uM, Number of replicates 2.0, Standard deviation 5.75747614138947 %): -7.97%

Cc1cc(CO)c2cccc(Cc3ccccc3NC(=O)Cc3c[nH]c4ccccc34)c2n1
inhibition (Thailand/16681/1984, Concentration 49.95 uM, Number of replicates 2.0, Standard deviation 1.1797806526631314 %): 5.6%
inhibition (Thailand/16681/1984, Concentration 99.9 uM, Number of replicates 2.0, Standard deviation 0.9471475819719768 %): 13.1%

CNC(=O)c1cc(Cl)ccc1NS(=O)(=O)c1cc(Cl)cc(C(=O)NC)c1OC
inhibition (Thailand/16681/1984, Concentration 49.5 uM, Number of replicates 2.0, Standard deviation 3.5107220562143744 %): -1.24%
inhibition (Thailand/16681/1984, Concentration 99.01 uM, Number of replicates 2.0, Standard deviation 4.644293157051252 %): 1.93%
inhibition (Thailand/16681/1984, Concentration 198.0 uM, Number of replicates 2.0, Standard deviation 3.3165321375743706 %): 8.2%

O=Cc1ccc(N2CCC(C(=O)Nc3ccc(F)cc3C(F)(F)F)CC2)cc1
inhibition (Thailand/16681/1984, Concentration 25.0 uM, Number of replicates 1.0): 12.5%

O=C(O)c1cnn(C2CCN(C(=O)c3ccnc4[nH]cnc34)CC2)c1
inhibition (Thailand/16681/1984, Concentration 49.5 uM, Number of replicates 2.0, Standard deviation 1.214191700010942 %): -2.48%
inhibition (Thailand/16681/1984, Concentration 99.01 uM, Number of replicates 2.0, Standard deviation 1.7130868961137902 %): -2.88%
inhibition (Thailand/16681/1984, Concentration 198.0 uM, Number of replicates 2.0, Standard deviation 1.3863533153956358 %): -2.86%

COc1ccccc1OCCn1cc(C2CCNCC2)c(C)n1
inhibition (Thailand/16681/1984, Concentration 49.5 uM, Number of replicates 2.0, Standard deviation 0.4008605306484476 %): -1.35%
inhibition (Thailand/16681/1984, Concentration 99.01 uM, Number of replicates 2.0, Standard deviation 0.8515456477601485 %): 0.612%
inhibition (Thailand/16681/1984, Concentration 198.0 uM, Number of replicates 2.0, Standard deviation 0.3007587308619815 %): 2.21%

N[C@H]1CC[C@H](NC(=O)[C@@H](NC(=O)OCc2ccccc2)c2ccc(OCc3ccccc3)cc2)C1
inhibition (Thailand/16681/1984, Concentration 49.5 uM, Number of replicates 2.0, Standard deviation 0.9979193615621401 %): -9.06%
inhibition (Thailand/16681/1984, Concentration 49.5 uM, Number of replicates 2.0, Standard deviation 5.780389191288721 %): -6.13%
inhibition (Thailand/16681/1984, Concentration 99.01 uM, Number of replicates 2.0, Standard deviation 0.21863424783935215 %): -6.77%
inhibition (Thailand/16681/1984, Concentration 99.01 uM, Number of replicates 2.0, Standard deviation 4.8738871027899835 %): -4.83%
inhibition (Thailand/16681/1984, Concentration 198.0 uM, Number of replicates 2.0, Standard deviation 0.20009536646595624 %): 3.56%
inhibition (Thailand/16681/1984, Concentration 198.0 uM, Number of replicates 2.0, Standard deviation 2.9330264990309507 %): 6.71%

Cn1cc(NC(=O)c2ccccc2C(F)(F)F)c(-c2ccc(O)cc2)n1
inhibition (Thailand/16681/1984, Concentration 49.5 uM, Number of replicates 2.0, Standard deviation 1.4149767575059302 %): -3.58%
inhibition (Thailand/16681/1984, Concentration 99.01 uM, Number of replicates 2.0, Standard deviation 0.6191126751592 %): -2.21%
inhibition (Thailand/16681/1984, Concentration 198.0 uM, Number of replicates 2.0, Standard deviation 0.2617465963559337 %): -3.21%

O=C1C[C@@H](CNC(=O)c2cc(Cl)ccc2NS(=O)(=O)c2ccc(Oc3ccccc3Cl)cc2)CN1
inhibition (Thailand/16681/1984, Concentration 49.5 uM, Number of replicates 2.0, Standard deviation 1.683767946709369 %): 12.4%
inhibition (Thailand/16681/1984, Concentration 99.01 uM, Number of replicates 2.0, Standard deviation 0.12281254481286434 %): 57.2%
inhibition (Thailand/16681/1984, Concentration 198.0 uM, Number of replicates 2.0, Standard deviation 0.21046989752060982 %): 53.6%

O=C1NCCC[C@@H]1CNS(=O)(=O)c1ccc(Oc2ccccc2Cl)cc1
inhibition (Thailand/16681/1984, Concentration 49.5 uM, Number of replicates 2.0, Standard deviation 0.9940716071741866 %): -2.68%
inhibition (Thailand/16681/1984, Concentration 99.01 uM, Number of replicates 2.0, Standard deviation 0.27557480876496404 %): -0.801%
inhibition (Thailand/16681/1984, Concentration 198.0 uM, Number of replicates 2.0, Standard deviation 0.9840594547230297 %): 1.79%

O=C(NCC1CC1)c1cc(Cl)ccc1NS(=O)(=O)c1ccc(Oc2ccccc2Cl)cc1
inhibition (Thailand/16681/1984, Concentration 49.5 uM, Number of replicates 2.0, Standard deviation 0.6779748794958176 %): 77.8%
inhibition (Thailand/16681/1984, Concentration 99.01 uM, Number of replicates 2.0, Standard deviation 0.21598068225710626 %): 88.2%
inhibition (Thailand/16681/1984, Concentration 198.0 uM, Number of replicates 2.0, Standard deviation 0.009057863507173258 %): 87%

O=C(N[C@H]1CCNC1=O)c1cc(Cl)ccc1NS(=O)(=O)c1ccc(Oc2ccccc2Cl)cc1
inhibition (Thailand/16681/1984, Concentration 49.5 uM, Number of replicates 2.0, Standard deviation 0.36576586141779044 %): 30.3%
inhibition (Thailand/16681/1984, Concentration 99.01 uM, Number of replicates 2.0, Standard deviation 0.2318278972972024 %): 51.8%
inhibition (Thailand/16681/1984, Concentration 198.0 uM, Number of replicates 2.0, Standard deviation 0.7755829345495912 %): 18.9%

O=C1NCC[C@@H]1CNS(=O)(=O)c1ccc(Oc2ccccc2Cl)cc1
inhibition (Thailand/16681/1984, Concentration 49.5 uM, Number of replicates 2.0, Standard deviation 4.002985951466216 %): -0.264%
inhibition (Thailand/16681/1984, Concentration 99.01 uM, Number of replicates 2.0, Standard deviation 4.526482853100752 %): 0.42%
inhibition (Thailand/16681/1984, Concentration 198.0 uM, Number of replicates 2.0, Standard deviation 4.411103663666057 %): 2.4%

O=C1C[C@@H](NS(=O)(=O)c2ccc(Oc3ccccc3Cl)cc2)CCN1
inhibition (Thailand/16681/1984, Concentration 49.5 uM, Number of replicates 2.0, Standard deviation 1.1905021365747266 %): -5.52%
inhibition (Thailand/16681/1984, Concentration 99.01 uM, Number of replicates 2.0, Standard deviation 1.0784606403673063 %): -3.29%
inhibition (Thailand/16681/1984, Concentration 198.0 uM, Number of replicates 2.0, Standard deviation 1.453680839379123 %): -1%

O=C(NC[C@H]1CCCO1)c1cc(Cl)ccc1NS(=O)(=O)c1ccc(Oc2ccccc2Cl)cc1
inhibition (Thailand/16681/1984, Concentration 49.5 uM, Number of replicates 2.0, Standard deviation 0.11391652520397291 %): 86.2%
inhibition (Thailand/16681/1984, Concentration 99.01 uM, Number of replicates 2.0, Standard deviation 0.06140357500812747 %): 84.7%
inhibition (Thailand/16681/1984, Concentration 198.0 uM, Number of replicates 2.0, Standard deviation 0.13037604965923533 %): 79.4%
